This is part of a sample that, as a whole, favours compounds with a hit. Of some 83,000 tested, about 20% had one in any assay.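 Results are percent growth after 48 hours of single-concentration exposure. 100 means growth as in untreated cells, lower positive values show inhibition; negative values down to -100 show cell death.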 Values without a mark were called inactive. The source made the active and inactive calls. How the source made its calls: active means growth percent below 10; inactive means the rest.
Assays:
Experiment in all cases: NCI-60 one-dose screen, 48 h (100 = growth as untreated, 0 = no growth, -100 = all killed)
Conditions in all cases: 10 µM unless noted
[1] = tested on: DU-145 prostate
[2] = tested on: K-562 leukemia
[3] = tested on: MALME-3M melanoma
[4] = tested on: MDA-MB-231 breast
[5] = tested on: RXF 393 renal
[6] = tested on: SF-268 CNS
[7] = tested on: SF-295 CNS
[8] = tested on: SF-539 CNS
[9] = tested on: UACC-257 melanoma
[10] = tested on: M14 melanoma

SMILES | growth [1] | growth [2] | growth [3] | growth [4] | growth [5] | growth [6] | growth [7] | growth [8] | growth [9] | growth [10]
COc1ccc(C(=O)NC(=O)Nc2cc3c(cc2F)/C(=C/c2[nH]c(C)c(CCC(=O)O)c2C)C(=O)N3)c(F)c1 | 45.9% | 45.8% | 49.9% | 61.5% | 33.5% | 32.3% | 21.3% | 15.4% | 20.1% | 44.2%
N#Cc1c(-c2ccccc2)nc(SCC(=O)N2CCN(c3ccccc3)CC2)[nH]c1=O | 120% | 112% | 94.9% | 115% | 104% | 111% | 102% | 99.2% | 89.2% | 96.7%
Nc1ccc(C(=O)CSc2nc3ccccc3[nH]2)cc1 | 103% | 103% | 107% | 105% | 110% | 99.4% | 98.1% | 104% | 107% | 108%
CO[C@H]1NC(=O)N(S(=O)(=O)c2ccc(Cl)cc2)[C@@H]1OC | 115% | 93.2% | 101% | 108% | 119% | 102% | 92.1% | 98.7% | 106% | 115%
O=C(CCl)N(C1CCCCC1)C1CCCCC1 | 112% | 104% | 112% | 120% | 107% | 103% | 98.3% | 105% | 105% | 96.2%
NC(=O)CCCN1C/C(=C\c2ccccc2)C(=O)c2ccccc21 | 102% | 97.1% | 105% | 100% | 81.9% | 90.2% | 94.3% | 105% | 87.5% | 103%
CCNc1nc(S(=O)(=O)CC)nc2ccccc12 | 103% | 85.2% | 83.3% | 102% | 107% | 92.3% | 105% | 88.3% | 85.5% | 96.8%
CN1C(=O)N(C)C2C1NN=c1s/c(=C\c3cccnc3)c(=O)n12 (stereo not given) | 95.5% | 27.7% | 71.4% | 69.1% | 92.4% | 84.8% | 81.7% | 91% | 85.2% | 61.1%
Cc1ccc(S(=O)(=O)NCCNc2cc(-c3cn(C(C)(C)C)nc3-c3cccc(O)c3)ccn2)cc1 | 88.9% | 18.6% | 61.8% | 76.6% | 68.2% | 62% | 71.6% | 64.5% | 79.2% | 86.9%
CCCCCCCCC(C)OC(=O)c1nn(C(C)=O)c2ccccc12 (stereo not given) | 110% | 106% | 106% | 99.7% | 105% | 102% | 91.5% | 98.7% | 99.7% | 101%
CCn1c2ccccc2c2cc(NC(=O)Nc3ccc([N+](=O)[O-])cc3C)ccc21 | 65.7% | 8.55% (active) | 64.5% | 29.3% | -31.1% (active) | 64.9% | 13.1% | 47% | 20% | 32.6%
COc1cc(/C(C#N)=C/c2ccc3c(c2OC)OCO3)cc2c1OCO2 | 11.2% | 20.9% | 37.1% | 29.7% | -14.3% (active) | 47.1% | 6% (active) | 4.21% (active) | 62.2% | -3.69% (active)
COc1cccc(/C=C2\Oc3cc(OCCCN4CCCC4)ccc3C2=O)c1 | 94.7% | -35.5% (active) | 98.9% | 76.7% | 81% | 88.3% | 91.1% | 76.1% | 102% | 65.9%
Clc1ccccc1-c1nc2ccccc2[nH]1 | 110% | 89.6% | 101% | 102% | 99.9% | 102% | 96% | 94.6% | 113% | 85.8%
CCN(CC)CCOc1ccc(Cl)c(C)c1 | 107% | 111% | 94.4% | 104% | 104% | 98% | 118% | 108% | 99.5% | 103%
NC1=NC(SCc2ccccc2CCl)c2ncn(Cc3ccccc3CCl)c2N1 (stereo not given) | 64% | 21.9% | 19.4% | 47.5% | -4.55% (active) | 54.9% | 101% | 69.4% | 42.5% | 40%
COc1ccc(Nc2[nH]n3c(=O)cc(-c4ccccc4)nc3c2C(=O)Nc2ccc(C)cc2)c(OC)c1 | 118% | 68.4% | 91.6% | 86.2% | 92.1% | 96.2% | 95.7% | 81% | 85.4% | 95.6%
COc1ccc(-c2cc3c(OC)c(OC)c(OC)cc3oc2=O)cc1 | 73.3% | 26.1% | 46.9% | 57.8% | 81.4% | 66.8% | 54.3% | 59.9% | 82.4% | 28.9%
O=C1/C(=C/c2ccc(Cl)cc2)CN(C(=O)CCN2CCC(=NO)CC2)C/C1=C\c1ccc(Cl)cc1 | -89.2% (active) | -13.9% (active) | -49.5% (active) | -83.1% (active) | -91.3% (active) | -60.1% (active) | -76.3% (active) | -84.5% (active) | -76.7% (active) | -45.2% (active)
Brc1ccc(-c2[nH]ncc2-c2c[nH]c3ccccc23)cc1 | 108% | 88.4% | 90.6% | 67.7% | 103% | 89% | 96.2% | 93.3% | 91.6% | 89.7%
CCc1ccc(-c2ccc(=O)n(-c3ccc(S(N)(=O)=O)cc3)n2)cc1 | 59.6% | 11% | 35.6% | 66.8% | -31.8% (active) | 42.1% | 18.4% | 43.6% | 22.3% | 17.7%
O=C1NC(=C(Cl)Cl)/C(=N/S(=O)(=O)N2CCC(C3(C(F)(F)F)N=N3)CC2)N1 | 102% | 8.72% (active) | 100% | 71.2% | 79.5% | 86% | 101% | 98.2% | 97.2% | 98.9%
CCCCOc1ccc(/C=C2/SC(N3CCOCC3)=NC2=O)cc1OCC | 99.4% | 86.4% | 93.1% | 83.8% | 94.6% | 99.2% | 100% | 86.4% | 108% | 91.8%
Cc1c(C(=O)/C=C/c2csc3ccccc23)[n+](=O)c2ccccc2n1[O-] | -3.03% (active) | 21.7% | 125% | 64.2% | 13.1% | 44% | 84.6% | 89.2% | 81.5% | 62.9%
NC1=NN(O)C2=CC([N+](=O)[O-])C=CC2=N1 (stereo not given) | 114% | 103% | 137% | 118% | 115% | 101% | 117% | 98.5% | 94.8% | 113%
Cn1cnc2c(N3CCN(C(=O)OCc4ccc5c(Cl)cc(Cl)c(O)c5n4)CC3)nc(Cl)nc21 | 61.1% | 44.9% | 85.2% | 83% | 74.4% | 59.5% | 38.7% | 82.7% | 89.6% | 66.1%
Brc1cccc(-c2cc(-c3ccc4c(c3)OCCCO4)[nH]n2)c1 | 69.3% [25 µM] | 17.4% [25 µM] | 52.9% [25 µM] | 49.4% [25 µM] | 82.4% [25 µM] | 68.8% [25 µM] | 62.3% [25 µM] | 77.1% [25 µM] | 96.7% [25 µM] | 49.6% [25 µM]

— PubChem BioAssay (NCI)
